The panel holds about 79,000 compounds, 15% with a hit somewhere; the sample as a whole holds those more often. Values without a mark were called inactive. Calls of active or inactive are those of the source. Rule as the data show it: active = growth inhibition above about 70%; inactive = the rest.

The assay can be described thus: NCI Yeast Anticancer Drug Screen. Data for the mec2-1 strain (AID 157). Particulars: S. cerevisiae mec2-1 strain, at 50.0 µM (retest, dose inferred, filed as 5.0), stronger effect = higher value. The method, boiled down: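 Using mec2-1 yeast: add compound, measure growth, express inhibition versus vehicle-treated cultures.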
In the case of `O=[N+]([O-])c1cc[n+]([O-])c2ccccc12`, the growth inhibition was 99% (active). The value for `COc1c[c]([Hg][O]C(C)=O)c(OC)c(NC(=O)CC(C)=O)[c]1[Hg][O]C(C)=O` was 96% (active); that for `CN(C)c1ccc(C2N(Cc3ccc(N(CCCl)CCCl)cc3)CCCN2Cc2ccc(N(CCCl)CCCl)cc2)cc1` was 55%; that for `CC(=O)c1ccc(-[n+]2c(C)cc(-c3ccccc3)cc2C)cc1` was -6%. Under `[O]=[Sb]([OH])([OH])[c]1ccc(NC2OC(CO)C(O)C(O)C2O)cc1` (stereo not given) stands -2%; under `CCC1CN1P(=O)(Oc1ccccc1)N1CC1CC` (stereo not given), -42%. The value for `CCN(CC)CC(=O)c1cc2ccccc2c2ccccc12` was 93% (active); that for `O=C1CCCC1Cl` (stereo not given) was -3%. Consider `N#C[S-].[La+3].c1ccc(-c2ccccn2)nc1.c1ccc(-c2ccccn2)nc1.c1ccc(-c2ccccn2)nc1`, for which the growth inhibition is 99% (active). Under `O=c1s[se]c2ccccc12` stands 99% (active). The value for `O=C(CCl)Nc1ccc(Cl)cc1` was 29%; that for `O=C1N[C@H]2[C@H](O)[C@H](O)[C@@H](O)[C@H](O)[C@@H]2c2cc3c(c(O)c21)OCO3` was 70% (active); that for `O=C(Nc1n[c]([Hg][Cl])[c]([Hg][Cl])s1)OCc1ccccc1` was 99% (active). For the compound `CC[C@@]1(O)C[C@H](OC2CC(N(C)C)C(O)C(C)O2)c2c(cc3c(c2O)C(=O)c2c(O)ccc(O)c2C3=O)[C@H]1C(=O)OC` (stereo not given in full), the growth inhibition is 98% (active). The value for `CCCCCc1cc(O)c(CCCC)c(O)c1` was 63%. Under `NC(=O)/C=C/c1ccc([As]=O)cc1` (stereo not given) stands 22%; under `O=[N+]([O-])c1cccc(SC(Cl)(Cl)Cl)c1`, 99% (active); under `COc1cc(/C=C(/C)[N+](=O)[O-])ccc1O`, 100% (active). The value for `CCC[CH2][Sn]1([CH2]CCC)[O]CC(CN2CCOCC2)[O]1` (stereo not given) was 35%; that for `O=C1CN2CCCCC2CN1` (stereo not given) was -47%. For the compound `CCC[CH2][Sn]([CH2]CCC)([O]C(=O)CCC(C)=O)[O]C(=O)CCC(C)=O`, the growth inhibition was 99% (active).

`C[CH2][Sn]([F])([CH2]C)[CH2]C`: the growth inhibition is 92% (active). `CN(C)CCBr`: the growth inhibition is 92% (active). With `O=[N+]([O-])c1ccc2c3c(cccc13)CC2`, the growth inhibition is 32%. As for `CC1=CC2CC(C)=C(CC[C@]3(C)CC[C@H]([C@@H](C)C(=O)O)OO3)C(C)(C)C2CC1` (stereo not given in full), the growth inhibition was 99% (active). Under `ClC(CN1CCCCC1)C(Cl)c1ccccc1` (stereo not given) stands 21%; under `CCOC(=O)c1ccc(N=Cc2ccc(N(CCCl)CCCl)cc2C)cc1`, 22%; under `CN=C(N)N/N=C(\C)c1ccc2sc3ccc(/C(C)=N/NC(N)=NC)cc3c2c1`, -2%.

As for `c1cc2n[pH]nc2cn1` (stereo not given), the growth inhibition was -8%. The value for `O=[N+]([O-])c1ccc(Br)c([N+](=O)[O-])c1` was 99% (active). The value for `O=C(CBr)NC1CCCCC1` was 94% (active); that for `CC(C)C12C=C3CCC4C(C)(C(=O)O)CCCC4(C)C3(CC1)OO2` (stereo not given) was 95% (active); that for `IC(I)=C(I)I` was 96% (active). Turning to `Clc1ccc2c(c1)C(c1ccccc1Cl)=NCC(SCCN1CCOCC1)=N2`, the growth inhibition was 92% (active). `CCOP(=O)(OCC)/C(C#N)=C/c1ccc(Br)cc1`: the growth inhibition is 97% (active). Under `Cc1ccc(C(=O)C2C(c3ccccc3)N2C2CCCCC2)cc1` (stereo not given) stands 88% (active); under `CN(C)c1ncnc2c1ncn2C1OC(CO)C2NP(=O)(N(CCCl)CCCl)OC21` (stereo not given), 24%. The value for `Nc1nc(N)c(-c2ccc(Cl)c(Cl)c2)c(CCc2ccc(CNC(=O)c3cccc(S(=O)(=O)F)c3)cc2)n1` was 99% (active); that for `C[CH2][Pb]([CH2]C)([CH2]C)[O]C(=O)COc1ccc(Cl)cc1Cl` was 89% (active); that for `O=C(OCC(CCl)OC(=O)C(Cl)(Cl)Cl)C(Cl)(Cl)Cl` (stereo not given) was 16%.

The values above are taken from PubChem BioAssay (NCI).
